# Screens (PubChem BioAssay)
# Most compounds without a hit are left out; they make up all but 20% or so of the library.
# Cycloheximide cs: Cycloheximide Counterscreen for Small Molecule Inhibitors of Shiga Toxin; 300,000 tested, 12% active; cell reporter, cycloheximide protein synthesis inhibition counterscreen; max response, %; in the data active = max response mostly above about 13%, no sharp cut-off; inactive = mostly below about 14%; note: read at 38.3 µM for the half of the compounds with a filed dose; 0% is about no effect
# Pf growth 96h: Primary qHTS for delayed death inhibitors of the malarial parasite plastid, 96 hour incubation. Potency, µM (doses to about 28.7 µM), for the others: at the top dose activity change, negative = inhibition, actives largely listed as inhibitors. AID 504834, 2011. 320,000 tested, 6.9% active. P. falciparum luciferase reporter growth, 96 h; note: potency is the fitted concentration of half-maximal effect; % is set by controls: 0 for no effect and ±100 for the full control effect
#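 Infected RBCs, 2% Hct / 0.05% parasitemia final; luciferase-reporter P. falciparum; cpd 96 h, 37 C, 5% CO2; luciferase detection reagent; luminescence.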
# Shiga toxin inh: A qHTS for Small Molecule Inhibitors of Shiga Toxin; inhibition, % at 38.7 µM; Vero cells, Shiga toxin protein synthesis inhibition reporter; 290,000 tested, 9.2% active; in the data active = inhibition mostly above about 28%, no sharp cut-off; inactive = mostly below about 43%; note: 0% is about no effect
# Pf growth 48h: Primary qHTS for delayed death inhibitors of the malarial parasite plastid, 48 hour incubation | P. falciparum luciferase growth in erythrocytes, 48 h | 310,000 tested, 5.9% active | Potency, µM (series often up to 28.7 µM), for inactives: at the top dose activity change, negative = inhibition, most hits filed as inhibitors; note: potency is the fitted concentration of half-maximal effect; % is set by controls: 0 for no effect and ±100 for the full control effect
#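 In quantitative HTS format, infected erythrocytes bearing luciferase-reporter parasites were treated for a single generation at 37 C. Luminescence after adding detection reagent served as the growth measure.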
# HCMV inh: qHTS Assay for inhibitors of the human cytomegalovirus (HCMV); HFF cells, HCMV-luciferase reporter, 72 h; stronger effect = lower value; activity change, negative = inhibition, % at 57.5 µM; 410,000 tested, 4.5% active; AID 1259415, 2018; in the data active = activity change below about -60%; inconclusive = no clear call, values can overlap the other calls; inactive = above about -39%; note: % is set by controls: 0 for no effect and ±100 for the full control effect
#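 Two-dose cell screen: HFF monolayers treated with compounds and infected with luciferase-expressing HCMV at 1 PFU/cell, 72 h at 37C, then lysed for luciferase measurement.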
# * hit, by the source's call; ? = inconclusive; nt = no result given. Unless noted, calls come from the whole dose curve; as a rule, active = well fitted inhibition curve with a large enough effect; inconclusive = small, poorly fitted or top-dose-only effect, or another doubt; inactive = no such curve, though single readings can be large or run the other way.
SMILES,Cycloheximide cs,Pf growth 96h,Shiga toxin inh,Pf growth 48h,HCMV inh
CCn1c(CSc2nc3ccccc3s2)nnc1SCC(=O)c1ccc(O)cc1O,-2,nt,-11,1%,-8
CCCCn1cc(C(=O)c2cc(Br)ccc2O)cc(C#N)c1=O,-1,2.1µM*,-4,1.7µM*,-6
CCc1ccccc1Nc1ccc(C(=O)O)cc1N,37*,-4%,69*,147%,-10
O=S(=O)(c1cccc(F)c1)N1CCN(c2ncnc3scc(-c4ccc(F)cc4)c23)CC1,nt,?,nt,?,-28
COc1ccc(-c2nn(-c3ccccc3)cc2/C=N/NC(N)=S)cc1OC,-2,15µM*,17,12µM*,-4
O=[N+]([O-])c1ccc(Oc2cccc3cccnc23)c([N+](=O)[O-])c1,-2,13µM*,-8,10µM*,-69*
Oc1ccc(Cl)cc1C1=NNC(c2cc(Br)cc3c2OCOC3)C1 (centres undefined),14,28%,-4,?,-7
Cc1cc(C(=O)Nc2cnn(C(C)(C)C(=O)NCc3ccco3)c2)c(C)o1,nt,nt,nt,nt,-5
COc1ccc(N2C(=O)/C(=C/c3ccc(C)o3)C(=O)NC2=S)c(OC)c1,-3,-18%,nt,-2%,11
O=C(CCS(=O)(=O)c1ccc(F)cc1)Nc1nc(-c2ccccn2)cs1,8,?,-5,?,-106*
O=C(Nc1ccc2c(c1)OCO2)c1ccc[n+]([O-])c1,8,104%,58,53%,36
O=C(NCC1CC1)Nc1cccc(Cl)c1,25*,13%,86*,33%,25
CC(C)c1ccc(NC2CCCN(C(=O)c3ccnc(Cl)c3)C2)cc1 (centres undefined),-3,25%,-2,-13%,-34
COc1ccc(-c2nn(-c3ccccc3)cc2C(=O)N/N=C/c2ccc([N+](=O)[O-])o2)cc1,5,4%,-22,2.6µM*,?
Cn1/c(=N/N=C/c2ccccn2)sc2ccccc21,51*,244%,92*,209%,74
COc1cccc(CNC(=O)c2c(C)oc3ncnc(N4CCOCC4)c23)c1,nt,nt,nt,nt,-13
CS(=O)(=O)N(Cc1ccco1)CC(O)Cn1c2ccccc2c2ccccc21 (centres undefined),1,nt,-3,9.3µM*,4
CC(C)c1ccc(-c2cc(C(=O)NN3CCN(C)CC3)c3ccccc3n2)cc1,35*,?,82*,?,26
Cc1ccc(NC(=O)NC(=S)NC(=O)c2ccccc2)cc1,48*,78%,88*,54%,65
C[C@H](NC(=O)[C@@H](N)Cc1ccc(O)cc1)C(=O)NCC(=O)N[C@H]1CSSC[C@@H](C(=O)O)NC(=O)[C@H](CO)NC(=O)[C@H]([C@@H](C)O)NC(=O)[C@H](Cc2ccccc2)NC(=O)[C@H]([C@@H](C)O)NC(=O)[C@H](CCCCN)NC(=O)[C@H](Cc2c[nH]c3ccccc23)NC(=O)[C@H](Cc2ccccc2)NC(=O)[C@H](Cc2ccccc2)NC(=O)[C@H](CC(N)=O)NC(=O)[C@H](CCCCN)NC1=O,-4,nt,-6,nt,nt
COc1ccccc1-c1cc(C(F)(F)F)nc(S(=O)(=O)CCCC(=O)O)n1,-2,?,-27,nt,-14
CCOCCCn1c(=N)c(C(=O)NCc2ccccc2)cc2c(=O)n3ccccc3nc21,nt,nt,nt,nt,12
O=C(C[n+]1cn(C(F)F)c2ccccc21)c1ccc(OC(F)F)cc1,29*,27%,61*,-5%,?
Cc1ccc(SCCNC(=O)c2ccccc2F)cc1,13*,?,25,30%,17
Cc1nnc(NC(=O)CSc2ccccn2)s1,1,13µM*,21,7%,9
SMILES,Cycloheximide cs,Pf growth 96h,Shiga toxin inh,Pf growth 48h,HCMV inh
COc1ccc(NC(=O)c2ccc3c(=O)n(-c4ccc(OC)cc4OC)c(=S)[nH]c3c2)c(OC)c1,1,?,-11,?,-24
COc1ccc(/C=C\c2onc(C)c2S(=O)(=O)N2CCC(C(=O)NCc3ccco3)CC2)cc1,-2,13µM*,7,?,-22
CCNC(=S)NNC(=O)c1nn(C)c(C)c1Cl,26,-2%,82*,22%,-6
Cc1ccsc1C(=O)NCC(=O)OCc1ccccc1,30*,39%,61*,4%,-11
Cc1ccc(NC(=O)C(Cc2c[nH]c3ccccc23)NC(=O)OC(C)(C)C)c(C)c1 (centres undefined),nt,nt,nt,nt,8
[N-]=[N+]=NC1C[C@H](n2ccc(=O)[nH]c2=O)O[C@@H]1CO (some centres undefined),-2,4%,-7,-9%,-66*
